Results reported in ChEMBL document CHEMBL3988442, “University of Dundee, Small-Polar-MMV Screening Library” (2021).

These molecules were tested against AMP-activated protein kinase, AMPK (Homo sapiens) (UniProt P54646+O43741+P54619+Q9UGJ0+Q9Y478+Q13131+Q9UGI9) (assay: AMP-dependent Kinase enzyme assay. An in vitro enzyme assay that detects ADP turnover that is directly proportional to AMPK activity. This uses naive AMPK that is activated during the assay with MK-8722). Settings: 30 µM.
Assay type: functional
Set-up: scale not given: direction of the effect not stated beside the values
With `O=C1NC(C(=O)NCc2cccnc2Oc2ccccc2F)CO1` (stereo not given) the Percent Effect was 4.53%. Molecule `CCc1cc(NC(CCO)c2ccc(OC)cc2)n2nccc2n1` (stereo not given) has a Percent Effect of 2.19%. For `CO[C@@H]1c2ccccc2C2(CCN(C(=O)CNC(=O)C(C)C)CC2)[C@H]1O`, the Percent Effect was 13.3%. `Cc1nc(O)cc(CN2C[C@H](NC(=O)C3CCC3)[C@@H](C3CC3)C2)n1` gave a Percent Effect of -2.67%. `CC1(C)CC1(C(=O)N1CC(c2cccnc2)C1)c1ccc(F)cc1` (stereo not given) was tested, and the Percent Effect was 3.87%. `N#Cc1cccc(NC(=O)N[C@H](CO)Cc2ccc(O)cc2)c1` was tested, and the Percent Effect was 6.46%. `O=C(CCn1cccn1)N1CCC(c2nnc(-c3ccsc3)o2)CC1` showed a Percent Effect of 4.17%. In the case of `Cc1ccc(C)n1-c1ccsc1C(=O)NCC(=O)N1CCCC1`, the Percent Effect is reported as 2.6%. `COc1ccc(F)c(-c2cc(C(=O)NC3CC3)ccn2)c1` showed a Percent Effect of -7.5%. In the case of `CSc1ccccc1NC(=O)c1ccc(N2CCOCC2)nn1`, the Percent Effect is reported as -1.6%. `O=C(c1cccnc1O)N1CCC2(CCCO2)CC1` showed a Percent Effect of 0.948%. In the case of `CCS(=O)(=O)NCC(=O)NC1(C)CCc2ccccc2C1` (stereo not given), the Percent Effect is reported as -3.96%. For `O=C(NCc1csc(Br)c1)Nc1cn[nH]c1`, the Percent Effect was -3.79%. With `COCCN(Cc1cnn(C)c1)c1nc2c(s1)c(C)nn2C` the Percent Effect was -0.701%. Work on `Cc1ccnc(C2CCN(CCCOc3ccccc3F)C2)n1` (stereo not given) yielded a Percent Effect of 6.41%. `CCOc1cccc(C(C(=O)O)N(C)Cc2cc(C)no2)c1` (stereo not given) showed a Percent Effect of 7.67%. In the case of `N#CC1(NC(=O)c2ccc(F)cc2OC(F)F)CCOCC1`, the Percent Effect is reported as 1.96%. `Cc1nonc1CNC(=O)C(C)Oc1cccc(F)c1` (stereo not given) showed a Percent Effect of 11.1%. In the case of `Cc1cc(C[S+]([O-])Cc2ccccc2F)no1` (stereo not given), the Percent Effect is reported as 13.9%. `COc1ccc(CCN(C)C(=O)CN2C(=O)OC[C@@H]2C(C)C)cc1OC` showed a Percent Effect of 4.03%.
